Screening data from PubChem.
Shown are actives, neighbours in structure and some others; about 3.2% of the full set was active somewhere.
TR SRC2 fluor cs = counter-screen for TRb-SRC2 inhibitors: fluorescence interference | hit rate 0.29% among 280,000 | TRb/SRC2 Texas Red total fluorescence interference | Potency, µM (series often up to 106 µM), for inactives: at the highest dose fluorescence change, negative = quenching; active = well fitted curve in either direction with a large enough effect; inconclusive = small, poorly fitted or top-dose-only effect
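Flags fluorescent or light-absorbing compounds by total fluorescence, S + 2P, at 555 nm excitation and 632 nm emission. Mixture: 20 nM Texas Red SRC2 peptide, 0.6 uM human TRb LBD, 1 uM T3, 5% DMSO; compound exposure 5 h at ambient temperature.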
RGS12 GoLoco inh = RGS12 GoLoco-Gai1 interaction inhibition; P63096; Gai1:RGS12 GoLoco peptide FP, rhodamine, 10 min; Potency, µM (titrated, usually from 61.6 µM), for the others: at the top dose activity, negative = inhibition, hits mostly inhibitors; hit rate 0.44% among 230,000; active = well fitted inhibition curve with a large enough effect, not every such curve was filed as active; inactive = no such curve, though single readings can be large or run the other way; note: nearly all actives have a fitted effect of over 30% in size
Target sequence (P63096 whole entry, looked up): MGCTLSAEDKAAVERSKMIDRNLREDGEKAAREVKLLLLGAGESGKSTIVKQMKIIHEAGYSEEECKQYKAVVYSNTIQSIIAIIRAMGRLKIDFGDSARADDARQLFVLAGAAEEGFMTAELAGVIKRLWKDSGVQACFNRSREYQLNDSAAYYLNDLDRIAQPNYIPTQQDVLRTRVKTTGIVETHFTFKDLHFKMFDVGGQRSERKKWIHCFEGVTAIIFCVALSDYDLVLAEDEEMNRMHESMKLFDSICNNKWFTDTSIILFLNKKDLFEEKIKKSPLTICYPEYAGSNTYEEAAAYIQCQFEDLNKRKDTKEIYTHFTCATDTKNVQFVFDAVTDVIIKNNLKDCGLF
Tau fibril ThT = blocks human tau fibril formation measured by thioflavin T. recombinant tau K18 P301L, heparin-induced fibrillization, ThT fluorescence. Potency, µM (series often up to 57.4 µM), without a hit: at the highest dose activity, negative = inhibition, actives largely listed as inhibitors. hit rate 2.1% among 270,000. AID 1460; note: nearly all actives have a fitted effect of over 55% in size
Target sequence (P10636 561-689 P618L limits assumed): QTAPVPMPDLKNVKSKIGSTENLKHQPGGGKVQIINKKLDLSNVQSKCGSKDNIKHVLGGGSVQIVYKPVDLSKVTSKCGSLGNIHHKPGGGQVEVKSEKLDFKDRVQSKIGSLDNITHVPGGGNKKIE
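Tau K18 P301L fragment (15 uM unlabeled plus 0.24 uM Alexa 594-labeled) in 100 mM sodium acetate pH 7 with compound, fibrillization induced by 20 uM heparin for 6 hr at 37 C. Thioflavin T (30 uM) added, fluorescence read after 1 hr (ex 450, em 510 nm).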
Tau FP inhib = tau fibrillization inhibition (FP). P10636. hit rate 0.39% among 280,000. AID 1468. Potency, µM (series often up to 57.7 µM), without a hit: at the highest dose activity, negative = inhibition, usual class: inhibitors. K18 P301L tau heparin fibrillization, Alexa594 FP, 6 h; note: nearly all actives have a fitted effect of over 55% in size
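Quantitative HTS format: compounds meet 15 uM recombinant K18 P301L tau and Alexa 594-tau tracer in 100 mM sodium acetate pH 7; 20 uM heparin triggers fibrillization at 37 C over 6 hr; FP gives the signal.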
TRb SRC2 PPI = disrupts binding of human TR beta to SRC2; TRbeta-SRC2 peptide binding, fluorescence polarization; receptor liganded with 1 µM T3; Potency, µM (highest dose often 106 µM), without a hit: at the highest dose activity change, negative = inhibition, hits mostly inhibitors; hit rate 0.065% among 280,000;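 note: plate controls were bound peptide for no effect and peptide without receptor for full effect; nearly all actives have a fitted effect of over 50% in size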
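Human TRb ligand-binding domain (0.6 uM) is mixed with 20 nM Texas Red SRC2 peptide and 1 uM T3; after compound addition and 5 hr at ambient temperature, polarization is measured and normalized to unbound and bound controls.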
Tau fluor counter = counter-screen for tau fibril formation inhibitors; hit rate 0.93% among 280,000; Potency, µM (highest dose often 57.7 µM), for the others: top-dose activity change, negative = decrease; AID 1463; tau K18 P301L (four-repeat tau fragment) Alexa594 fluorescence, heparin fibrillization; note: nearly all actives have a fitted effect of over 55% in size
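Human K18 P301L tau (15 uM unlabeled plus 0.24 uM Alexa 594-labeled, final) in 100 mM sodium acetate pH 7 was mixed with compound and 20 uM heparin and incubated 6 hr at 37 C.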
An asterisk follows results filed as active; ? = inconclusive; / = no result given; ! = not active in a repeat; [ ] = another dose, or the depositor's remark. Unless noted, calls come from the whole dose curve; as a rule, active = well fitted curve in the direction sought with a large enough effect; inconclusive = small, poorly fitted or top-dose-only effect, or another doubt; inactive = no such curve, though single readings can be large; an effect the other way counts as inactive or inconclusive. Unless noted, % is set by controls: 0 for no effect and ±100 for the full control effect; potency is the fitted concentration of half-maximal effect.

SMILES	TR SRC2 fluor cs	RGS12 GoLoco inh	Tau fibril ThT	Tau FP inhib	TRb SRC2 PPI	Tau fluor counter
O=Cc1cc(N=Nc2ccccc2Cl)ccc1O	-15%	14%	13µM*	?	8%	?
CN(C)/C=C1\C(=O)N(c2ccc([N+](=O)[O-])cc2)N=C1c1ccccc1	-4%	-8%	18µM*	?	-3%	?
Cc1ccc(C)c(NC(=S)NCCSc2ccc(Cl)cc2)c1	1%	13%	1%	-9%	5%	-24%
COc1cc(-c2[o+]c3cc(O)cc(O)c3cc2O)cc(O)c1O	/	5%[14.2 µM]	/	/	/	/
CN(C)S(=O)(=O)c1ccc(C(=O)NCCSc2c(-c3ccc(Cl)cc3)[nH]c3ccccc23)cc1	-1%	/	-12%	-15%	-1%	14µM*[quencher]
CC(=O)CSc1nc2cc3c(cc2cc1C#N)OCCO3	-2%	5%	1.6µM*	15%	9%	?
Cc1cccc(NC(=O)CSc2nnc(-c3ccco3)c(-c3ccco3)n2)c1C	?	4%	7.9µM*	13µM*	-12%	?
C=CC[C@@H]1C=C[C@H](O/N=C(\C)CCN2CCCCc3nc(C)c(C)cc32)[C@H](CO)O1	-23%[11.2 µM]	/	4%[11.5 µM]	4%[11.6 µM]	4%[11.2 µM]	4%[11.6 µM]
CCN(CCCc1ccccc1)CCCc1ccccc1	-1%	28µM*!	-6%	3%	0%	-12%
COc1cccc(NS(=O)(=O)c2ccc3[nH]c4c(c3c2)CCCCCC4)c1	4%	/	-4%	-1%	4%	7.1µM*[quencher]
COc1ccc(/C=C2\CCC/C(=C\C=N\N(C)C)C2=O)cc1	-6%	18%	2.5µM*	0%	1%	-29%
Fc1cnc(N/N=C/c2ccc(-c3ccc(Br)cc3)o2)nc1N1CCOCC1	-3%	1%	10µM*	-5%	-4%	13µM*[quencher]
N#Cc1cc2cc3c(cc2nc1SCC(=O)OC1CCCCC1)OCO3	3%	-4%	-13%	-4%	-1%	-16%
O=C(N/N=C/c1c(O)ccc2ccccc12)c1cccc(C(F)(F)F)c1	-6%	30%	?	?	-5%	8.9µM*[quencher]
CC(C)C[C@@H](CC(=O)N[C@H](CC(=O)N[C@@H]1CCNC[C@H]1C(=O)N[C@H](CC(=O)N[C@@H](CCC(=O)O)CC(=O)O)CC(C)C)C(C)C)NC(=O)[C@@H]1CNCC[C@H]1N	-2%	-2%	-9%	-8%	2%	-10%
COC(=O)CCSCCC(=O)OC	3%[201 µM]	/	/	/	-2%[201 µM]	/
COc1ccc2c(c1)c1c(c(=O)n(-c3cccc(C)c3)c(=O)n1Cc1cccc(Cl)c1)n2C	-1%	/	6%	4%	0%	7%
Cc1ccc(-c2[nH]c3ccccc3c2SCCNC(=O)c2ccc(S(=O)(=O)N(C)C)cc2)cc1	-4%	/	-2%	8%	4%	?
Cc1ncc(N=Nc2ccccc2Cl)c(-c2ccccc2)n1	-5%	2%	?	14%	-5%	?
COc1ccc(-c2cc(=O)[nH]c(=O)[nH]2)cc1	-7%	-6%	-1%	1%	-3%	2%
N#C/C(=C\c1ccc(N2CCOCC2)o1)C(=O)NCCc1ccccc1	-1%	-8%	8.9µM*	11%	-9%	-27%
Cc1cccc(C)c1OCc1nnc(NC(=O)CSc2ccc(Cl)cc2)s1	-2%	9%	2%	?	6%	-3%
COc1ccc2c(c1OC)C(=O)N1c3ccccc3N=C(c3ccc([N+](=O)[O-])cc3)CC21 (stereo not drawn)	-67%	-7%	20µM*	?	-12%	-26%
O=C(O)c1cccc(N/N=C/c2ccc(-c3ccccc3)cc2)c1	-2%	1%	14µM*	-6%	0%	?
CNCc1ccccc1Sc1cccc(O)c1	-2%	2%	3%	-2%	-3%	0%
SMILES	TR SRC2 fluor cs	RGS12 GoLoco inh	Tau fibril ThT	Tau FP inhib	TRb SRC2 PPI	Tau fluor counter
O=C1C(Cl)=C(NCCCO)C(=O)c2ccccc21	-2%	21%	?	0%	-7%	-17%
Oc1cc(O)c2c(c1)O[C@H](c1ccc(O)c(O)c1)[C@H](O)C2	0%[53 µM]	-2%[21.6 µM]	/	/	0%[53 µM]	/
CC(C)(C)C(=O)C1C(=O)c2ccccc2C1=O	-1%	10µM*	/	/	-3%	/
O=C(CCSCc1cnn(-c2ccccc2)c1-n1cccc1)NCc1ccc(Cl)cc1	0%	/	-8%	0%	-3%	5%
Cc1ccc(-n2sc3ccccc3c2=O)cc1S(=O)(=O)N1CCCCC1	-3%	28µM*	16µM*	32µM*	0%	-19%
CCCn1cc(S(=O)(=O)c2cccc(Cl)c2)c(=O)c2cc(F)c(N3CCN(CC)CC3)cc21	112µM*[quencher]	/	6%	3%	-26%	5%
O=C(O)/C=C/c1cn(-c2ccccc2)nc1-c1cccc([N+](=O)[O-])c1	-4%	8%	?	5%	6%	-16%
CN1C(=O)Cc2cc(S(=O)(=O)NCc3cccs3)ccc21	1%	12%	-9%	6%	2%	-6%
Cc1nc2ccccc2nc1N/N=C/c1ccc(O)cc1	-7%	-5%	14µM*	12%	4%	?
COc1cc(/C=C/C(=O)N2CCCCC2=O)cc(OC)c1OC	-2%	-18%	11µM*	?	0%	-15%
COc1ccccc1NC(=O)c1sc2ncn(Cc3ccc(C)cc3)c(=O)c2c1C	-2%	29%	-5%	-1%	3%	-23%
Oc1csc(Cc2nc(-c3ccc4ccccc4c3)cs2)n1	-4%	13%	3.5µM*	4%	1%	13µM*[quencher]
Cc1ccc(-n2[nH]c(C)c(/C=N/Nc3ccc([N+](=O)[O-])cc3[N+](=O)[O-])c2=O)cc1C	-5%	1%	2.2µM*	20µM*	-6%	4.5µM*[quencher]
CCN(CC)c1ccc(/C=N/Nc2ccccc2)c(O)c1	10%	-2%	25µM*	?	-21%	?
CC1=C(C(=O)Nc2ccc(C)cc2C)C(c2ccccc2F)n2nc(SCC(=O)c3ccc(C)cc3)nc2N1 (stereo not drawn)	0.032µM*[quencher]	/	?	?	-18%	27%
CCC(C)(C)n1nnnc1CN(Cc1cc2cc(OC)ccc2[nH]c1=O)C1CCCC1	-3%	1%	?	1%	3%	-16%
